High-throughput results: PubChem, National Center for Advancing Translational Sciences (NCATS)
DRD3 antagonist – blocks the human D3 dopamine receptor; P35462; D3R cells, DiscoveRx beta-arrestin luminescence, antagonist mode; stronger effect = lower value; max response, negative = inhibition, %; 360,000 tested, 2.5% active; in the data active = max response below about -50%; inconclusive = no clear call, values can overlap the other calls; note: % is set by controls: 0 for no effect and ±100 for the full control effect
Target sequence (P35462 whole entry, looked up): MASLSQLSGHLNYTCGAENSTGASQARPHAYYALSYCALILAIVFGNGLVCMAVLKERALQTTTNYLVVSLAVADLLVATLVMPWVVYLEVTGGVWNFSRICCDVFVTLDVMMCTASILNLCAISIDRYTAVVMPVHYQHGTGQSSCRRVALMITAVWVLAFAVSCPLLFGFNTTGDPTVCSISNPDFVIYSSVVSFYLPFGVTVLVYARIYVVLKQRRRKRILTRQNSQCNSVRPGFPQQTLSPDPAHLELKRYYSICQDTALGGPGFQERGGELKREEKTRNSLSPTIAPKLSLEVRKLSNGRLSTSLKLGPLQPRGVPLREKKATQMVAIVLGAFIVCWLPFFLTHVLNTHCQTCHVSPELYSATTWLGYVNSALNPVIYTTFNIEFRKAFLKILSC
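Cells plated overnight at 1500 cells/well, then exposed to library compounds with dopamine controls for 90 minutes at 37 degrees C. DiscoveRx reagent added for 30–60 minutes at room temperature; luminescence read, quantitative HTS format.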
D1 ag – activates the human D1 dopamine receptor | P21728 | HEK293 T-REx D1 cells, calcium flux, agonist mode | activation, % at 2 µM | 360,000 tested, 1% active | AID 504660; in the data active = activation above about 30%; note: 0% is about no effect
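Agonism was scored from calcium flux recorded over 180 s (1 read/s) after pintool compound addition, following a 10-cycle baseline. Cells were inducible force-coupled HEK293 TREx D1, plated overnight at 30 C and loaded with no-wash calcium dye.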
D1 antagonist – blocks dopamine activation of the human D1 receptor | P21728 | HEK293 TREx D1 cells, calcium flux, dopamine EC80; stronger effect = lower value | activity change, negative = inhibition, % at 10 µM | 360,000 tested, 3.2% active | AID 504652; in the data active = activity change below about -30%; note: % is set by controls: 0 for no effect and ±100 for the full control effect
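Calcium flux readout: force-coupled, inducible Hek293 Trex D1 line, cells induced overnight at 30 C with tetracycline, dye-loaded 30–90 min at RT. Antagonism scored against EC80 dopamine challenge given 180 s after compound.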
D3 ag – activates the human D3 dopamine receptor. D3R DiscoveRx beta-arrestin cells, luminescence, 90 min. max activation, %. 410,000 tested, 0.58% active. AID 652048; in the data active = max activation above about 30%; note: 0% is about no effect
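Agonist mode: compounds and dopamine controls were applied to plated cells for 90 min at 37 degrees C after an overnight attachment at 1500 cells/well. Luminescent read-out followed 30 - 60 minutes at room temperature with DiscoveRx detection reagent.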
D1 PAM – human D1 dopamine receptor positive modulation; 360,000 tested, 0.036% active; potentiation, % at 10 µM; AID 504651; HEK293 TREx D1 cells, calcium flux, dopamine EC20 potentiation; in the data active = potentiation above about 30%; note: 0% is about no effect
Active calls of the source: *. Sampled rows, rich in hits. Any-hit rate of the full collection: about 6.1%.

Screening COc1ccc(OC)c(C2=C[N+](=O)C(C)(C)C(C)(C)N2[O-])c1 returned DRD3 antagonist -5, D1 ag 4, D1 antagonist -12, D3 ag 0 and D1 PAM 54*.
`CCN(CC)c1ccc(/C=C(\C#N)C(=O)c2ccc(Br)cc2)cc1` gave DRD3 antagonist -25, D1 ag 259*, D1 antagonist -48*, D3 ag -5 and D1 PAM -10.
For COCc1ccc(CN2CCC(CO)(CC3CCCCO3)CC2)o1 (stereo unspecified) the results were DRD3 antagonist 3, D1 ag 1, D1 antagonist -40*, D3 ag -9 and D1 PAM -6.
For COc1ccc(CC(=O)N(CCC2=CCCCC2)c2c(N)n(Cc3ccccc3)c(=O)[nH]c2=O)cc1OC the results were DRD3 antagonist 8, D1 ag 10, D1 antagonist -21, D3 ag -9 and D1 PAM -5.
O=C(CSc1cccc2cccnc12)N/N=C/c1ccc(F)cc1 was read as DRD3 antagonist 2, D1 ag 2, D1 antagonist -50*, D3 ag 1 and D1 PAM -9.
`CCc1ccc2oc(-c3cccc(NC(=O)C(C)(C)Oc4ccc(Br)cc4)c3)nc2c1` gave D1 ag 10, D1 antagonist -8, D3 ag -2 and D1 PAM 1.
Screening N#Cc1nc(-c2ccc(F)cc2)oc1NCCCn1ccnc1 returned D1 ag 1, D1 antagonist 10 and D1 PAM -1.
`CN(CC(=O)Nc1ccc(Cl)cc1)C(=O)c1cccc(S(=O)(=O)N2CCN(Cc3ccccc3)CC2)c1` gave DRD3 antagonist -5, D1 ag 3, D1 antagonist -31*, D3 ag 2 and D1 PAM -13.
CC(C)(C)C(=O)c1sc2nc(-c3cccs3)cc(C(F)(F)F)c2c1N was read as DRD3 antagonist -19, D1 ag 0, D1 antagonist -5, D3 ag 1 and D1 PAM -1.
N#Cc1ccc(C23CC4(C2)[C@H](CN(CC2CCCCC2)[C@@H]4c2ccccc2)C3c2ccc(Cl)nc2)cc1 (stereo partly specified) was read as DRD3 antagonist -72*, D1 ag 1, D1 antagonist -8, D3 ag 17 and D1 PAM 0.
`CCOc1cc(C(=O)NCc2nc(-c3cccc(C)c3)no2)cc(OCC)c1OCC` gave D1 ag 7, D1 antagonist -31*, D3 ag -19 and D1 PAM 0.
`Nn1c(Cc2cccc3ccccc23)n[nH]c1=S` gave DRD3 antagonist -22, D1 ag 0, D1 antagonist 48, D3 ag -2 and D1 PAM -4.
Cc1ccc(Cc2nc3ccccc3nc2SCC(=O)N2CCCc3ccccc32)cc1 was read as D1 ag 2, D1 antagonist 5, D3 ag 0 and D1 PAM 0.
For O=C1Nc2ccc(Br)cc2C12NNc1ccccc1O2 (stereo unspecified) the results were DRD3 antagonist -6, D1 ag 33*, D1 antagonist -14, D3 ag 0 and D1 PAM -5.
For O=S(=O)(CS(=O)(=O)c1ccccc1)c1ccccc1 the results were DRD3 antagonist -10 and D3 ag -9.
`Cc1cccc(CNC(=O)CCCn2c(=O)c3cccn3c3ccc(F)cc32)c1` gave D1 ag 6, D1 antagonist -3, D3 ag -7 and D1 PAM -4.
Screening OC1(c2ccccc2)CCN(Cc2ccccc2)CC1 returned DRD3 antagonist -80*, D1 ag 1, D1 antagonist -2, D3 ag -17 and D1 PAM 2.
`CCN(c1ccccc1)c1nnc(NC(=O)Nc2ccc(Br)cc2F)s1` gave D1 ag 5, D1 antagonist -23, D3 ag -6 and D1 PAM -3.
For Cc1ccccc1OCC(=O)Nc1ccc(N2CCN(C)CC2)c(Cl)c1 the results were DRD3 antagonist -11, D1 ag 35*, D1 antagonist -71* and D3 ag -10.
`CC1(C)N=C(c2cccc(F)c2)C(=O)N1` gave DRD3 antagonist 16, D1 ag 0, D1 antagonist 2, D3 ag 43* and D1 PAM -13.
Screening O=C(Nc1nc(N2C(=O)c3ccccc3C2=O)n(-c2ccccc2)n1)c1ccc(F)cc1 returned DRD3 antagonist -55*, D1 ag 1, D1 antagonist -13, D3 ag 12 and D1 PAM 7.
O=C1CC(N2CCN(c3ccc(Cl)cc3)CC2)C(=O)N1c1ccc(F)cc1 (stereo unspecified) was read as DRD3 antagonist 0, D1 ag 3, D1 antagonist -4, D3 ag 3 and D1 PAM 0.
For CCOC(=O)c1[nH]c(C)c(C)c1C the results were DRD3 antagonist 8, D1 ag 1, D1 antagonist 19, D3 ag 3 and D1 PAM 0.
Screening N/C(=N\OC(=O)Oc1ccccc1)c1ccc(Br)cc1 returned DRD3 antagonist 0, D1 ag 0, D1 antagonist 17, D3 ag -4 and D1 PAM 0.
For CCOC(=O)C1=C(C)Nc2ccccc2N=C1NC(=O)Cc1ccc(OC)cc1 the results were DRD3 antagonist 15, D1 ag 1, D1 antagonist -81*, D3 ag 3 and D1 PAM -5.
Screening CCCCNC(=O)c1ccc2nc(CC)c(N(CCC(C)C)CCN(C)C)n2c1 returned DRD3 antagonist 16 and D3 ag -12.
Cc1cc(C)cc(NC(=O)CCCCCN2C(=O)[C@@H]3Cc4ccccc4CN3C2=O)c1 was read as DRD3 antagonist 1, D1 ag 0, D1 antagonist -40*, D3 ag -11 and D1 PAM -4.
`CC1CN(C(=O)Cn2cnc3c2c(=O)n(C)c(=O)n3C)CC(C)O1` (stereo unspecified) gave DRD3 antagonist inconclusive, D1 ag -2, D1 antagonist -8, D3 ag 1 and D1 PAM -1.
O=C(CCN1CCc2ccccc2CC1)c1ccc2c(c1)OCCO2 was read as DRD3 antagonist -94*, D1 ag 2, D1 antagonist -10, D3 ag -12 and D1 PAM -8.
For O=C(O)CC(C(=O)Nc1ccc(Cl)cc1Cl)C1CCCO1 (stereo unspecified) the results were DRD3 antagonist 1, D1 ag 0, D1 antagonist -63*, D3 ag 1 and D1 PAM -2.
O=C1NC(=Nc2ccc(O)cc2)S/C1=C/c1ccco1 was read as DRD3 antagonist 0, D1 ag 0, D1 antagonist -37*, D3 ag 7 and D1 PAM -9.
